# SARS PLpro yeast: blocks SARS-CoV papain-like protease in a yeast assay; hit rate 0.19% among 330,000; S. cerevisiae expressing SARS-CoV PLpro, growth rescue; Potency, µM (highest dose often 32.9 µM), inactives show at the top dose activity, positive = growth rescue, most hits filed as activators; further: 0% is about no effect; nearly all actives have a fitted effect of over 55% in size
# Pf growth 48h: P. falciparum growth inhibition at 48 hours (one generation) | hit rate 5.9% among 310,000 | P. falciparum luciferase growth in erythrocytes, 48 h | Potency, µM (doses to about 28.7 µM), for the others: at the highest dose activity change, negative = inhibition, most hits filed as inhibitors; active means well fitted inhibition curve with a large enough effect; inconclusive means small, poorly fitted or top-dose-only effect, or another doubt; inactive means no such curve, though single readings can be large or run the other way; further: on the % scale 0 is the no-effect control and ±100 the full control effect
#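 In quantitative HTS format, infected erythrocytes bearing luciferase-reporter parasites were treated for a single generation at 37 C. Luminescence after adding detection reagent served as the growth measure.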
# Pf growth 96h: P. falciparum growth inhibition at 96 hours | P. falciparum luciferase reporter growth, 96 h | Potency, µM (doses to about 28.7 µM), for inactives: at the top dose activity change, negative = inhibition, most hits filed as inhibitors | hit rate 6.9% among 320,000 | AID 504834; active means well fitted inhibition curve with a large enough effect; inconclusive means small, poorly fitted or top-dose-only effect, or another doubt; inactive means no such curve, though single readings can be large or run the other way; further: on the % scale 0 is the no-effect control and ±100 the full control effect
#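 Cell-based qHTS: luciferase-tagged P. falciparum in erythrocytes (2% hematocrit, 0.05% parasitemia final) incubated with compounds for 96 hours, 37 C, 5% CO2; luciferase detection reagent then added and luminescence measured.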
# NS1 inh: inhibitors of influenza NS1 protein function. hit rate 0.4% among 270,000. Potency, µM (highest dose often 46.1 µM), for inactives: at the top dose activity, positive = more growth; further: actives are rising curves; nearly all actives have a fitted effect of over 50% in size
#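 In this qHTS, NS1 from influenza A is expressed in budding yeast, where it slows growth. Cells are switched from glucose to 2% galactose medium (pH 6.0, -URA), treated with compound, and growth recovery is read at OD600.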
# RE007 growth inh: less growth of the S. pombe RE007 Vpr strain; Potency, µM (series often up to 92.2 µM), for inactives: at the top dose activity change, negative = less growth, usual class: inhibitors; AID 651644; S. pombe RE007 Vpr strain, BacTiter-Glo ATP luminescence, 24 h; hit rate 0.21% among 360,000; active means well fitted falling curve with a large enough effect; inconclusive means small, poorly fitted or top-dose-only effect; inactive means no such curve, though single readings can be large or run the other way; further: on the % scale 0 is the no-effect control and ±100 the full control effect; nearly all actives have a fitted effect of over 50% in size
#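 Fission yeast RE007 carrying one integrated HIV-1 vpr copy, seeded at OD 0.01 in PMG+AL medium with 23 nL pinned compound. Grown 24 h at 30 degrees; viability read by BacTiter-Glo luminescence after 5 min.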
# Active calls of the source: *; ? = inconclusive; · = no result shown; [ ] = another dose, or the depositor's remark. The list is not random: actives were taken first. Their share in the collection is about 9.5%. Unless noted, the call rests on the fitted dose curve. Potency means the concentration at half of the fitted maximal effect.
SMILES,SARS PLpro yeast,Pf growth 48h,Pf growth 96h,NS1 inh,RE007 growth inh
COC(=O)c1ccc(=O)c2nc3/c(=C/O)c(O)cc(=O)c3[nH]c12,3.2µM*,?,?,1%,17%
COc1cc(-c2[nH]ncc2CN2CCN(c3cccc(C)n3)CC2)cc(OC)c1OC,-1%,9.3µM*,4.1µM*,3%,-17%
CC(=O)c1ccc(-c2ccc([C@H]3[C@H]4C=CC[C@@H](C)[C@@H]4C(=O)N3Cc3ccccc3)c(F)c2)cc1,-3%,?,?,0%,-8%
C=CCN1C(=O)NC(=O)/C(=C/c2c(CCN(C)C(=O)c3ccccc3)cc3c(c2OC)OCO3)C1=O,-1%,?,-15%,11%,-3%
Oc1ccc(C=NNc2ccccn2)c(O)c1,·,·,·,·,-24%
CCOC(=O)Cn1c(CN2CCN(C(c3ccccc3)c3ccccc3)CC2)nc2c1c(=O)n(C)c(=O)n2C,-8%,4.1µM*,1.9µM*,1%,6%
COc1ccc(/C=C(\C#N)C(N)=O)c(OC)c1,·,·,·,11%,·
Cc1ncc(C[n+]2csc(CCOP(=O)(O)OP(=O)(O)O)c2C)c(N)n1,·,-2%,-3%,·,·
N/C(=N\OC(=O)CC1CCCCC1)c1ccc(Cl)cc1,-8%,7%,35%,-23%,-14%
CCC(=O)Nc1ccc(-c2cc(-c3ccccc3)nc(-c3ccc(NC(=O)CC)cc3)n2)cc1,-2%,?,13µM*,9%,-9%
O=C(CCCCCNc1nc(=S)[nH]c2ccccc12)NCCC1=CCCCC1,4%,?,0%,8%,-8%
COc1cc([C@@H]2CC=C(C(=O)O)[C@H](c3cccc(Cl)c3)N2S(=O)(=O)c2ccc(C)cc2)cc(OC)c1OC,2%,?,13µM*,·,3%
COc1cccc(-c2nc(NCc3ccccc3)c3ccccc3n2)c1O,-1%,15µM*,?,4%,3%
CCNc1nc(NCC)nc(N(C#N)CCOc2ccccc2)n1,-2%,?,5.2µM*,-7%,6%
COc1cc(-c2nnc(SCC(=O)c3cc(C)n(CC4CCCO4)c3C)o2)cc(OC)c1OC (stereo not given),-3%,8.3µM*,-19%[5.75 µM],3%,14%
COC(=O)Cn1c(CCC(=O)O)ccc1-c1ccccc1,-5%,·,8.3µM*,5%,2%
CCCCCCC(=O)N1C/C=C\C(c2ccc(OC)cc2)N(Cc2ccc(F)cc2)C(=O)C1 (stereo not given),-12%,?,?,-67%,-1%
CC(=O)[C@]1(O)Cc2c(O)c3c(c(O)c2[C@@H](O[C@H]2C[C@H](N)[C@H](O)[C@H](C)O2)C1)C(=O)c1ccccc1C3=O,·,3.8µM*,2.7µM*,-38%,-15%[18.4 µM]
CC(C)(C)n1nnnc1C(c1cc2ccccc2o1)N(CCC#N)Cc1ccccc1 (stereo not given),·,·,·,·,6%
O=C1CC(c2ccccc2)CC(=O)N1c1ccc(C(F)(F)F)cc1,-3%,-4%,26%,·,6%
CN1C(=O)SC(Nc2ccc(F)cc2)C1=O (stereo not given),-4%,-10%,?,-52%,-20%
COc1ccccc1N1CCN(Cc2cc(=O)oc3cc(C)ccc23)CC1,·,·,·,·,8%
Cc1ccc(F)c(Oc2cc(NN3CCCCC3)c([N+](=O)[O-])cc2[N+](=O)[O-])c1,2%,?,12µM*,3%,-3%
C[C@@H]1CCCCO[C@H](CN(C)C(=O)Nc2ccc(F)cc2)[C@@H](C)CN([C@H](C)CO)C(=O)c2cc(N(C)C)ccc2O1,·,·,·,·,-3%
CCCCCc1ccc(OCCCC[n+]2ccccc2)c(CCCCC)c1,-17%,0.93µM*,-2%,·,?
SMILES,SARS PLpro yeast,Pf growth 48h,Pf growth 96h,NS1 inh,RE007 growth inh
COc1cc(C(=O)Oc2cc(N)n(S(=O)(=O)c3ccc(F)cc3)n2)cc(OC)c1OC,0%,2%,4.7µM*,-7%,-6%
Cc1ccc(Cl)cc1N1CCN(Cc2nnnn2Cc2ccco2)CC1,1%,8%,8.3µM*,-55%,-9%
O=C(NC(=O)c1c(F)cccc1F)O/N=C1\CCCc2occc21,2%,2.3µM*,22%,-4%,-7%
CCn1cc(CN2CCCC(C(=O)Nc3ccc(-c4nc5ccccc5[nH]4)cc3)C2)c(C)n1 (stereo not given),13%,2.1µM*,26%,3%,3%
CN(C(=O)CSc1nccc(=O)[nH]1)C1CCCCC1,4%,·,·,·,6%
CC(=O)c1cn(CC(=O)Nc2ccccc2C(F)(F)F)c2ccccc12,5%,0%,?,0%,-3%
O=C(O)CCc1ccc(-c2ccc(F)cc2)n1CC(=O)O,9%,8%,0%,11%,2%
Cc1cc(=O)[nH]c2c(C)cc(S(=O)(=O)N3CCOCC3)cc12,·,·,·,·,-6%
O=C1/C(=C/c2ccccc2F)SC(=S)N1CC(=O)N1CCCCC1c1cccnc1 (stereo not given),-6%,-7%,15µM*,-72%,-14%
Cc1c(OCC(=O)NC2CC(C)(C)NC(C)(C)C2)ccc2c3c(c(=O)oc12)CCC3,-1%,?,?,-11%,-12%
Cc1ccc(S(=O)(=O)N2CCC(Oc3cccc(C(F)(F)F)c3)CC2)cc1,-1%,2%,2.3µM*,7%,·
CC1CCN(CCCNC(=O)c2coc3nc4ccccc4nc23)CC1,4%,?,38%,2%,0%
COc1cccc2c1C(=O)c1c(O)c3c(c(O)c1C2=O)C[C@](O)(C(=O)CO)C[C@@H]3O[C@H]1C[C@H](N)[C@@H](O)[C@H](C)O1,·,-10%,-10%,·,·
CC(=O)c1cccc(NC(=O)c2ccccc2OCc2ccc(F)cc2)c1,-2%,4%,-14%,-4%,-11%
CCCOC(=O)c1ccc2c(c1)C(=O)N(c1ccccc1)C2=O,2%,·,12µM*,-4%,-8%
CCOc1ccc(S(=O)(=O)N2CCN(C(=O)c3cc(C4CC4)nn3-c3ccccc3)CC2)cc1,2%,4.7µM*,?,·,-2%
CC(C)c1onc(C(=O)N2CCN(c3ccccc3)CC2)c1[N+](=O)[O-],-3%,5.2µM*,?,6%,5%
COc1cc(OC)c2c(-c3ccccc3)cc(=O)oc2c1C(CCN1CCOCC1)c1ccc(N(C)C)cc1 (stereo not given),6%,·,·,·,-1%
COC(=O)c1ccc(CSc2ccc3nnc(-c4cccc(F)c4)n3n2)o1,-4%,12µM*,?,-133%,4%
CC(C)c1ccc(N(CC(=O)N2CCN(Cc3ccccc3)CC2)S(C)(=O)=O)cc1,-1%,3%,83%,4%,5%

# Screening results as filed in PubChem BioAssay.
